Experimental data reported in PubChem BioAssay (NCATS).
Records with an inconclusive call do not appear. Where a call stands in place of a potency, no number is given. Calls of active or inactive are those of the source. Unless noted, calls come from the whole dose curve; as a rule, active = well fitted curve in the direction sought with a large enough effect; inconclusive = small, poorly fitted or top-dose-only effect, or another doubt; inactive = no such curve, though single readings can be large; an effect the other way counts as inactive or inconclusive.

Experiments:
[1] = NS1 protein of Zika virus - qHTS assay to identify small molecule inhibitors in human HEK 293 cells (AID 1347053); note: series mostly up to about 46 µM; nearly all actives have a fitted effect of over 55% in size
How it was run: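 HEK 293; 20 h pre-culture, 37 C/5% CO2; cpd 1 h pre-infection; ZIKV MR766, MOI = 0.5, 24 h, 37 C; TR-FRET NS1 readout (two anti-NS1 Abs); norm. to no-virus vs infected.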

[2] = qHTS for Inhibitors of the Functional Ribonucleoprotein Complex (vRNP) of Lassa (LASV) Arenavirus: LASV Primary Screen - GLuc reporter signal (AID 1347082; calls by dose curve; tested in HEK293 reporter line; note: series mostly up to about 57 µM; nearly all actives have a fitted effect of over 60% in size)
[3] = qHTS for Inhibitors of the Functional Ribonucleoprotein Complex (vRNP) of Lassa (LASV) Arenavirus: Viability assay - alamar blue signal for LASV Primary Screen (AID 1347083; calls by dose curve; tested in HEK293 reporter line; note: series mostly up to about 57 µM; nearly all actives have a fitted effect of over 80% in size)
[4] = qHTS for Inhibitors of the Functional Ribonucleoprotein Complex (vRNP) of Lymphocytic Choriomeningitis Arenaviruses (LCMV): Viability assay - alamar blue signal for LCMV Primary Screen (AID 1347085; calls by dose curve; tested in HEK293 reporter line; note: series mostly up to about 57 µM; nearly all actives have a fitted effect of over 80% in size)
[5] = target: Nucleoprotein (Lymphocytic choriomeningitis virus (strain Armstrong)) (UniProt P09992); assay: qHTS for Inhibitors of the Functional Ribonucleoprotein Complex (vRNP) of Lymphocytic Choriomeningitis Arenaviruses (LCMV): LCMV Primary Screen - GLuc reporter signal (AID 1347086; calls by dose curve; note: series mostly up to about 57 µM; nearly all actives have a fitted effect of over 70% in size)
[6] = qHTS of pediatric cancer cell lines to identify multiple opportunities for drug repurposing: Primary screen for TC32 cells (AID 1347089); note: nearly all actives have a fitted effect of over 60% in size
How it was run: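 qHTS, TC32, 48 h drug treatment, CellTiter-Glo luminescence as a proxy for metabolically active cells; primary top concentration 46 µM (MIPE 11-pt, NPC 8-pt); confirmatory 11-pt.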

[7] = qHTS of pediatric cancer cell lines to identify multiple opportunities for drug repurposing: Primary screen for DAOY cells (AID 1347090); note: nearly all actives have a fitted effect of over 55% in size; note: potency is the fitted concentration of half-maximal effect
How it was run: (§1)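 Viability measured as metabolically active cells via CellTiter-Glo luminescence following 48 hours of compound exposure, 11-point dilutions in confirmatory testing. 500-1,000 cells/well plated 5 hours before dosing; controls were DMSO and 2.3 µM bortezomib.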

[8] = qHTS of pediatric cancer cell lines to identify multiple opportunities for drug repurposing: Primary screen for SJ-GBM2 cells (AID 1347091)
How it was run: as §1

[9] = qHTS of pediatric cancer cell lines to identify multiple opportunities for drug repurposing: Primary screen for A673 cells (AID 1347092); note: nearly all actives have a fitted effect of over 45% in size; note: potency is the fitted concentration of half-maximal effect
How it was run: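 Luminescence from CellTiter-Glo, taken after 15 min at room temperature, served as the proxy for metabolically active cells following 48 h treatment. Both potency and efficacy were taken from curves fitted to the titration data.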

[10] = qHTS of pediatric cancer cell lines to identify multiple opportunities for drug repurposing: Primary screen for BT-37 cells (AID 1347094); note: potency is the fitted concentration of half-maximal effect
How it was run: (§2)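 Readout: CellTiter-Glo luminescence, 48 h treatment. Controls DMSO (neutral) and bortezomib 2.3 µM final (positive). Potency and efficacy taken from primary-screen concentration-response curves.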

[11] = P-glycoprotein substrates identified in KB-8-5-11 adenocarcinoma cell line, qHTS therapeutic library screen (AID 1346987); note: nearly all actives have a fitted effect of over 65% in size; note: potency is the fitted concentration of half-maximal effect
How it was run: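 KB-8-5-11: colchicine-selected sub-line of KB-3-1 over-expressing P-gp; assay medium lacked colchicine. 72 h drug exposure at 37 degree C, CellTiter-Glo.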

[12] = qHTS of pediatric cancer cell lines to identify multiple opportunities for drug repurposing: Primary screen for SK-N-MC cells (AID 1347093); note: potency is the fitted concentration of half-maximal effect
How it was run: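 Metabolically active cells were quantified by ATP-dependent luminescence (CellTiter-Glo, 15 min at room temperature) following 48 h treatment. Cells had been plated at 500-1,000 per well and settled for 5 h beforehand.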

[13] = qHTS of pediatric cancer cell lines to identify multiple opportunities for drug repurposing: Primary screen for NB-EBc1 cells (AID 1347095); note: potency is the fitted concentration of half-maximal effect
How it was run: as §2

[14] = qHTS of pediatric cancer cell lines to identify multiple opportunities for drug repurposing: Primary screen for U-2 OS cells (AID 1347096); note: nearly all actives have a fitted effect of over 50% in size
How it was run: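 Viability after 48 h compound treatment at 37C, 500-1,000 cells/well, read as ATP luminescence with CellTiter-Glo. Primary screens used 11-point (MIPE, 0.78 nM-46 µM) or 8-point (NPC, 0.59 nM-46 µM) final concentrations; follow-up screens used 11-point dilutions.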

[15] = Natriuretic polypeptide receptor (hNpr1) antagonism - Pilot counterscreen GloSensor control cell line (AID 1347045; calls by dose curve; note: series mostly up to about 38 µM)
How it was run: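 HEK293 cells carrying the GloSensor cGMP sensor (GIP/pGS-40F) were loaded with 2% GloSensor reagent for 2 h, exposed to compounds for 30 min, and then stimulated with 50 uM sodium nitroprusside for 20 min at room temperature.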

[16] = target: Atrial natriuretic peptide receptor 1 (Homo sapiens) (UniProt P16066); assay: Natriuretic polypeptide receptor (hNpr1) antagonism - Pilot screen (AID 1347049; calls by dose curve;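 note: agonist-evoked cGMP luminescence read 20 min after hNppA addition; series mostly up to about 58 µM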)
How it was run: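 HEK293 cells expressing hNpr1 and GloSensor cGMP luciferase, 1500/well, loaded with 2% GloSensor reagent 2 h, compound 30 min at room temperature; luminescence read before and 20 min after 0.1 nM hNppA stimulation.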

[17] = target: Atrial natriuretic peptide receptor 2 (Homo sapiens) (UniProt P20594); assay: Natriuretic polypeptide receptor (hNpr2) antagonism - Pilot subtype selectivity assay (AID 1347050; calls by dose curve)
How it was run: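 HEK293 cells expressing hNpr2 and a GloSensor cGMP luciferase sensor, 1500/well, preloaded 2 h with 2% GloSensor reagent, compound 30 min, then 1 nM hNppC for 20 min. Antagonism from luminescence after versus baseline pre-read; LOPAC in 1:5 titrations.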

[18] = target: Tyrosine-protein phosphatase non-receptor type substrate 1 (Homo sapiens) + Leukocyte surface antigen CD47 (Homo sapiens) (UniProt P78324+Q08722); assay: CD47-SIRPalpha protein protein interaction - LANCE assay qHTS validation (AID 1347057; active = well fitted curve in the direction sought with a large enough effect in the signal ratio, with a control signal flat, not every such curve was filed as active; the % refers to the signal ratio; note: series mostly up to about 38 µM)
How it was run: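 First, His-tagged CD47 and Eu-labelled anti-His antibody met the compound for 30 min; next, site-specifically biotinylated SIRPalpha was added for 30 min; finally streptavidin-APC was added before reading the TR-FRET ratio.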

[19] = target: Parathyroid hormone/parathyroid hormone-related peptide receptor (Homo sapiens) (UniProt Q03431); assay: qHTS for PTHR1 Agonists: Optimization Screen against the NCGC LOPAC library (AID 1347079);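 note: GloSensor cAMP luminescence in HEK-293 GP2 cells expressing human PTHR1 with IBMX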
How it was run: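 Compounds were tested across a qHTS titration. PTHR1-expressing GP2 cells report cAMP rises via GloSensor luminescence after 1 hr compound exposure at 37C with IBMX present.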

Sequence of Nucleoprotein (Lymphocytic choriomeningitis virus (strain Armstrong)) (P09992 whole entry, looked up): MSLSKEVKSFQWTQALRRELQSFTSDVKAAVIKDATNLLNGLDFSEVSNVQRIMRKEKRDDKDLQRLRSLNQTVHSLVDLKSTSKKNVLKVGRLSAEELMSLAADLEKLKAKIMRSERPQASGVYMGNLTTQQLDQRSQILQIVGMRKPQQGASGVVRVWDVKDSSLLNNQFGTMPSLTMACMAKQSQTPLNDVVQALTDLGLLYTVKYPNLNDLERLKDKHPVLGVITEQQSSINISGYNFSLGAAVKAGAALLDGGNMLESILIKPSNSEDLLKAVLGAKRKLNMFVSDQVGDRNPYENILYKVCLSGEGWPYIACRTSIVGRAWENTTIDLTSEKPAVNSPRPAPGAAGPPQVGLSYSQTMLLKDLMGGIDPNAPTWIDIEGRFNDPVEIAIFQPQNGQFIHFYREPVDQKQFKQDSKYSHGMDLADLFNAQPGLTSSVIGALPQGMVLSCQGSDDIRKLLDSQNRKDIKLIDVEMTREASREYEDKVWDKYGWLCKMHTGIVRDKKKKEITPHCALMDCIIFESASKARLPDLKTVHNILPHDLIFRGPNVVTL
Sequence of Tyrosine-protein phosphatase non-receptor type substrate 1 (Homo sapiens) + Leukocyte surface antigen CD47 (Homo sapiens) (P78324 whole entry, looked up): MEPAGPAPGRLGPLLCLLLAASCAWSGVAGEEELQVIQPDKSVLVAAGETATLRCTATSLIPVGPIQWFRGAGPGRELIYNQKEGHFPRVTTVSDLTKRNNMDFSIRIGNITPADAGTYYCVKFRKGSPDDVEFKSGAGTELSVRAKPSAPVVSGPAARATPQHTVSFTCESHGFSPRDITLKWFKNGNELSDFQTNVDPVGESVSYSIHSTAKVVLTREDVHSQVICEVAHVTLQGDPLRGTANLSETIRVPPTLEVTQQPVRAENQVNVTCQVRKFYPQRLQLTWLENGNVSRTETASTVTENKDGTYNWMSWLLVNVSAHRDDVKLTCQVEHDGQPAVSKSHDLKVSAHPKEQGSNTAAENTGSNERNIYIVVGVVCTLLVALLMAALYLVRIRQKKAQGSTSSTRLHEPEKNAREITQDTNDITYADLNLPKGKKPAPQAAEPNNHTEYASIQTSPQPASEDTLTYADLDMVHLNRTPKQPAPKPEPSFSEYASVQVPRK
Sequence of Tyrosine-protein phosphatase non-receptor type substrate 1 (Homo sapiens) + Leukocyte surface antigen CD47 (Homo sapiens) (Q08722 whole entry, looked up): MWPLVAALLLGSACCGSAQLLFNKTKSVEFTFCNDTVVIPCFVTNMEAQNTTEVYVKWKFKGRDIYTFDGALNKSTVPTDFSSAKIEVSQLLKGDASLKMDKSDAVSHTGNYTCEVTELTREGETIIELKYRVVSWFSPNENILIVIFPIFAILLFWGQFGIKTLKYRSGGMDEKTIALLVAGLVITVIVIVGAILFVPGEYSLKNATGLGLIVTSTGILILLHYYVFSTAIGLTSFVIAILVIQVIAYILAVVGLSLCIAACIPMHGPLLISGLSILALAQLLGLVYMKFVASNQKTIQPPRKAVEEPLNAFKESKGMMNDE
Sequence of Atrial natriuretic peptide receptor 2 (Homo sapiens) (P20594 whole entry, looked up): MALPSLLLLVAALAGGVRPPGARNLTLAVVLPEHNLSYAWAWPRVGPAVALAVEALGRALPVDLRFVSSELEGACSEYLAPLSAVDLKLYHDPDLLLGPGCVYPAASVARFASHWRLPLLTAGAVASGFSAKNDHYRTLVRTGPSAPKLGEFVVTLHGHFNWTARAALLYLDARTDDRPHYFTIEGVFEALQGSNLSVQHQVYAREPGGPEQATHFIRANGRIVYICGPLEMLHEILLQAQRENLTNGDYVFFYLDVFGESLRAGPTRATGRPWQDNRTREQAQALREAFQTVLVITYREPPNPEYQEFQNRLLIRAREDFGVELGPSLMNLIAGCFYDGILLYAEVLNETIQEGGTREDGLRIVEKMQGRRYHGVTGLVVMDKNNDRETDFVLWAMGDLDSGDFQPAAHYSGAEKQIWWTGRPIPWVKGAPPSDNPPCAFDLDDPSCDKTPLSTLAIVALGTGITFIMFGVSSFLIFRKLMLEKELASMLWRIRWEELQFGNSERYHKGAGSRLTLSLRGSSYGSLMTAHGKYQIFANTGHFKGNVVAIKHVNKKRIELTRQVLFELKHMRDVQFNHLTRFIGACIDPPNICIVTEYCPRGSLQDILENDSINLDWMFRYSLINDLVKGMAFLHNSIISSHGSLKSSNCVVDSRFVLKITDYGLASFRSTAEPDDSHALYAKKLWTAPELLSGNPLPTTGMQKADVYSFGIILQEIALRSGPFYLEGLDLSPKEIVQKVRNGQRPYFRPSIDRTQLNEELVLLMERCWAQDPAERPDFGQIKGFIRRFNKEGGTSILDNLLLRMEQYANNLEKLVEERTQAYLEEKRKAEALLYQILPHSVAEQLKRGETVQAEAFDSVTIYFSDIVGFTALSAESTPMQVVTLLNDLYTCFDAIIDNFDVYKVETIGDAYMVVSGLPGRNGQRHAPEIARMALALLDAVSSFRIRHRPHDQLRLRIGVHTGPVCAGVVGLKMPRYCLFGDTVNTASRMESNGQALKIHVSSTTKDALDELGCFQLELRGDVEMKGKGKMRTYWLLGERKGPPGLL
Sequence of Parathyroid hormone/parathyroid hormone-related peptide receptor (Homo sapiens) (Q03431 whole entry, looked up): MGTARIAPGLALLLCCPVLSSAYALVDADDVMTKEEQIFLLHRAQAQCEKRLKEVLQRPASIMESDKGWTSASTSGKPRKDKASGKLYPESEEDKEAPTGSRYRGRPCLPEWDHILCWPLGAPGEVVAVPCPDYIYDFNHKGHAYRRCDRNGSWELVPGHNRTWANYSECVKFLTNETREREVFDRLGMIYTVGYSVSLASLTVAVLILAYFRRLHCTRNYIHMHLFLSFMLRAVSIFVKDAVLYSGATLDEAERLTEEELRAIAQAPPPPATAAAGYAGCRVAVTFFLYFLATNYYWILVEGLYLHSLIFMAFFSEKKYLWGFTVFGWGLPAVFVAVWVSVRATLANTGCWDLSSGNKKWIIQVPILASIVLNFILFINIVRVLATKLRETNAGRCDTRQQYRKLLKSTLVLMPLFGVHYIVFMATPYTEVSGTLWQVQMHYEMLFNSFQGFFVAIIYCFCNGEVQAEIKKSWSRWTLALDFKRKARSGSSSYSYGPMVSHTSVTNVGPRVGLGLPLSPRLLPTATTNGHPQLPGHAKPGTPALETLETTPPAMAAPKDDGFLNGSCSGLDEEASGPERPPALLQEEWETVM
Sequence of Atrial natriuretic peptide receptor 1 (Homo sapiens) (P16066 whole entry, looked up): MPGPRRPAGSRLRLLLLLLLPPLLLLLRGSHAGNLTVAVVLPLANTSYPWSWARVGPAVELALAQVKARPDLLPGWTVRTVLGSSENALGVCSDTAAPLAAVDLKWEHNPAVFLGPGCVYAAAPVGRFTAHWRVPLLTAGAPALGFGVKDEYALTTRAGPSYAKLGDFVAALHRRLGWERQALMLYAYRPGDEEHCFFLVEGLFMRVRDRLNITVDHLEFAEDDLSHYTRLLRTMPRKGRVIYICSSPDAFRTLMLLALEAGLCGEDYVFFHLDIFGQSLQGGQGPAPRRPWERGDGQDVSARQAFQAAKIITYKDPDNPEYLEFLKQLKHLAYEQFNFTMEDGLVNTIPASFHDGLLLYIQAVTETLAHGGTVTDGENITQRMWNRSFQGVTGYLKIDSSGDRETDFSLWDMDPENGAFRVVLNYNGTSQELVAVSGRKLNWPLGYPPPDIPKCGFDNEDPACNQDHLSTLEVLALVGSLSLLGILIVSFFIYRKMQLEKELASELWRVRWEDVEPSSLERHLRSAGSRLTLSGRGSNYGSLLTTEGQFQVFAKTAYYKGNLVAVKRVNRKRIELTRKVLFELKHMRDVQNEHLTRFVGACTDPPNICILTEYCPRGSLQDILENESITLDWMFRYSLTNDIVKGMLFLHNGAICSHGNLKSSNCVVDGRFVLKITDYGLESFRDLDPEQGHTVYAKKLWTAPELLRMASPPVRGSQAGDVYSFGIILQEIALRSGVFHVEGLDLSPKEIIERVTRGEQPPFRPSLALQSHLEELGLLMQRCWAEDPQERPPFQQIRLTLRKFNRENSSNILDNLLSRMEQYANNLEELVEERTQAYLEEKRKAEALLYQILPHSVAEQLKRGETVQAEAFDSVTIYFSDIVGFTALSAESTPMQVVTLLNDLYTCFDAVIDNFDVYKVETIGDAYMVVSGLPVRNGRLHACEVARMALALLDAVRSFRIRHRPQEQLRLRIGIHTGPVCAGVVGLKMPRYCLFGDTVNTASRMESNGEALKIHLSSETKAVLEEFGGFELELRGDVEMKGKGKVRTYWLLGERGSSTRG

CC(Cc1ccccc1)NCCn1cnc2c1c(=O)n(C)c(=O)n2C (stereo unspecified)
outcome [1]: inactive
Potency [2]: inactive
Potency [3]: inactive
Potency [4]: inactive
Potency [5]: inactive
Potency [6]: inactive
Potency [7]: inactive
Potency [8]: inactive
Potency [9]: inactive
Potency [10]: inactive

C[C@](O)(CS(=O)(=O)c1ccc(F)cc1)C(=O)Nc1ccc(C#N)c(C(F)(F)F)c1
Potency [11]: 14.6 µM (active)
outcome [1]: inactive
Potency [4]: inactive
Potency [5]: inactive
Potency [6]: inactive
Potency [7]: 0.743 µM (active)
Potency [9]: 2.96 µM (active)
Potency [12]: 0.469 µM (active)
Potency [10]: 19.3 µM (active)
Potency [13]: 4.69 µM (active)

CCOP(=S)(OCC)Oc1ccc2c(C)c(Cl)c(=O)oc2c1
outcome [1]: inactive
Potency [2]: inactive
Potency [3]: inactive
Potency [4]: inactive
Potency [5]: inactive
Potency [6]: inactive
Potency [7]: inactive
Potency [8]: inactive
Potency [9]: 0.001 µM (active)
Potency [12]: inactive
Potency [10]: inactive
Potency [14]: inactive

O=C(O)/C=C\C(=O)O
Potency [11]: inactive
Potency [2]: inactive
Potency [3]: inactive
Potency [4]: inactive
Potency [5]: inactive

CCCOC(=O)c1cncn1C(C)c1ccccc1 (stereo unspecified)
outcome [1]: inactive
Potency [2]: inactive
Potency [3]: inactive
Potency [4]: inactive
Potency [5]: inactive
Potency [6]: inactive
Potency [7]: inactive
Potency [8]: inactive
Potency [9]: inactive
Potency [12]: inactive
Potency [10]: inactive

CC(=O)C1CCOC1=O (stereo unspecified)
outcome [1]: inactive
Potency [2]: inactive
Potency [3]: inactive
Potency [4]: inactive
Potency [5]: inactive
Potency [6]: inactive
Potency [7]: inactive
Potency [9]: inactive
Potency [12]: inactive
Potency [10]: inactive

Clc1ccccc1N1CCNCC1
outcome [1]: inactive
Potency [2]: inactive
Potency [3]: inactive
Potency [4]: inactive
Potency [5]: inactive
Potency [6]: inactive
Potency [7]: inactive
Potency [8]: inactive
Potency [9]: inactive
Potency [12]: inactive
Potency [10]: inactive
Potency [14]: inactive

CCCCCCCCCC(=O)O[C@H]1CC[C@H]2[C@@H]3CCC4=CC(=O)CC[C@@H]4[C@H]3CC[C@]12C
Potency [11]: 6.51 µM (active)
outcome [1]: inactive
Potency [2]: inactive
Potency [3]: inactive
Potency [4]: inactive
Potency [5]: inactive
Potency [7]: inactive
Potency [8]: inactive
Potency [9]: inactive
Potency [12]: inactive
Potency [10]: inactive
Potency [14]: inactive

O=C(CCCN1CCC2(CC1)C(=O)NCN2c1ccccc1)c1ccc(F)cc1
outcome [15]: inactive
outcome [16]: inactive
outcome [17]: inactive
outcome [18]: inactive
outcome [19]: inactive
Potency [2]: inactive
Potency [3]: inactive
Potency [4]: inactive
Potency [5]: inactive
Potency [6]: inactive
Potency [7]: inactive
Potency [9]: inactive
Potency [12]: inactive
Potency [13]: inactive
Potency [14]: inactive

CC(C)c1c(CN(C)C(C)Cc2ccccc2)n(C)n(-c2ccccc2)c1=O (stereo unspecified)
outcome [1]: inactive
Potency [2]: inactive
Potency [3]: inactive
Potency [4]: inactive
Potency [5]: inactive
Potency [6]: inactive
Potency [7]: inactive
Potency [9]: inactive
Potency [12]: inactive
Potency [10]: inactive
Potency [13]: inactive
Potency [14]: inactive

Nc1ccn(C[C@@H](CO)OCP(=O)(O)O)c(=O)n1
Potency [11]: inactive
Potency [2]: inactive
Potency [3]: inactive
Potency [4]: inactive
Potency [5]: inactive

COC1CC(=C(c2cccs2)c2cccs2)C[N+](C)(C)C1 (stereo unspecified)
Potency [11]: inactive
outcome [1]: inactive
Potency [2]: inactive
Potency [3]: inactive
Potency [4]: inactive
Potency [5]: inactive
Potency [6]: inactive
Potency [7]: inactive
Potency [12]: inactive
Potency [10]: inactive
Potency [13]: inactive
Potency [14]: inactive

CC(C(=O)c1ccccc1)N(C)C (stereo unspecified)
outcome [1]: inactive
Potency [2]: inactive
Potency [3]: inactive
Potency [4]: inactive
Potency [5]: inactive
Potency [6]: inactive
Potency [7]: inactive
Potency [8]: inactive
Potency [9]: inactive
Potency [12]: inactive
Potency [10]: inactive
Potency [14]: inactive

C[C@]12CCC(=O)C=C1CC[C@@H]1[C@@H]2CC[C@]2(C)C(=O)CC[C@@H]12
outcome [1]: inactive
Potency [2]: inactive
Potency [3]: inactive
Potency [4]: inactive
Potency [5]: inactive
Potency [6]: inactive
Potency [7]: inactive
Potency [8]: inactive
Potency [9]: inactive
Potency [12]: inactive
Potency [10]: inactive
Potency [13]: inactive
Potency [14]: inactive

CN(C)CCc1c[nH]c2cccc(OP(=O)(O)O)c12
outcome [1]: inactive
Potency [2]: inactive
Potency [3]: inactive
Potency [4]: inactive
Potency [5]: inactive
Potency [6]: inactive
Potency [7]: inactive
Potency [8]: inactive
Potency [9]: inactive
Potency [12]: inactive
Potency [10]: inactive
Potency [14]: inactive

CCN(CC)C(=O)[C@@H]1C=C2c3cccc4[nH]cc(c34)C[C@H]2N(C)C1
outcome [1]: inactive
Potency [2]: inactive
Potency [4]: inactive
Potency [5]: inactive
Potency [6]: inactive
Potency [7]: inactive
Potency [9]: 56.6 µM (active)
Potency [14]: inactive

CC(=O)OCC[N+](C)(C)C
Potency [2]: inactive
Potency [3]: inactive
Potency [4]: inactive
Potency [5]: inactive

C[C@@H]1CN(c2c(F)c(F)c3c(=O)c(C(=O)O)cn(C4CC4)c3c2F)C[C@H](C)N1
Potency [2]: inactive
Potency [3]: inactive
Potency [4]: inactive
Potency [5]: inactive

ClCCN1CCCC1
outcome [1]: inactive
Potency [2]: inactive
Potency [3]: inactive
Potency [4]: inactive
Potency [5]: inactive
Potency [6]: inactive
Potency [7]: inactive
Potency [9]: inactive
Potency [12]: inactive
Potency [10]: inactive
Potency [13]: inactive
Potency [14]: inactive
